12-LOX inh: blocks human arachidonate 12S-lipoxygenase; P18054; purified 12hLO, xylenol orange hydroperoxide absorbance; Potency, µM (series often up to 108 µM), for the others: at the highest dose activity change, negative = inhibition, actives largely listed as inhibitors; 580,000 tested, 1.1% active; AID 1671190
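Purified human 12hLO (150 nM final) in 25 mM Hepes, 0.01% Triton X-100, pH 7.0 was preincubated 15 min at room temperature with compound. Then 40 uM arachidonic acid was added, 30 min. Hydroperoxide was read by Fe-XO absorbance ratio 573/405 nm.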
PLK1 PBD inh: PLK1 (human) polo-box domain binding inhibition; Plk1 PBD binding of FITC phosphopeptide, fluorescence polarization; Potency, µM, without a hit: max response, negative = inhibition, usual class: inhibitors; 360,000 tested, 2.8% active; further: series mostly up to about 57 µM; nearly all actives have a fitted effect of over 65% in size
VDR inhibitor: vitamin D3 receptor (human) inhibition; Potency, µM, for inactives: max response, negative = inhibition, most hits filed as inhibitors; 400,000 tested, 0.93% active; AID 504847; VDR-SRC2-3 peptide fluorescence polarization, 2 h
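VDR–SRC2-3 interaction, FP format. Cmpds 23 nl via pintool, brief spin, 2 h ambient incubation.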
KAT2A inh: GCN5L2 (KAT2A) acetyltransferase inhibition. Q92830. Potency, µM (highest dose often 58.9 µM), without a hit: at the highest dose activity change, negative = inhibition, usual class: inhibitors. AID 504327. 390,000 tested, 0.21% active. GCN5L2 HAT assay, ThioGlo1 CoA-SH fluorescence
Target sequence (Q92830 whole entry, looked up): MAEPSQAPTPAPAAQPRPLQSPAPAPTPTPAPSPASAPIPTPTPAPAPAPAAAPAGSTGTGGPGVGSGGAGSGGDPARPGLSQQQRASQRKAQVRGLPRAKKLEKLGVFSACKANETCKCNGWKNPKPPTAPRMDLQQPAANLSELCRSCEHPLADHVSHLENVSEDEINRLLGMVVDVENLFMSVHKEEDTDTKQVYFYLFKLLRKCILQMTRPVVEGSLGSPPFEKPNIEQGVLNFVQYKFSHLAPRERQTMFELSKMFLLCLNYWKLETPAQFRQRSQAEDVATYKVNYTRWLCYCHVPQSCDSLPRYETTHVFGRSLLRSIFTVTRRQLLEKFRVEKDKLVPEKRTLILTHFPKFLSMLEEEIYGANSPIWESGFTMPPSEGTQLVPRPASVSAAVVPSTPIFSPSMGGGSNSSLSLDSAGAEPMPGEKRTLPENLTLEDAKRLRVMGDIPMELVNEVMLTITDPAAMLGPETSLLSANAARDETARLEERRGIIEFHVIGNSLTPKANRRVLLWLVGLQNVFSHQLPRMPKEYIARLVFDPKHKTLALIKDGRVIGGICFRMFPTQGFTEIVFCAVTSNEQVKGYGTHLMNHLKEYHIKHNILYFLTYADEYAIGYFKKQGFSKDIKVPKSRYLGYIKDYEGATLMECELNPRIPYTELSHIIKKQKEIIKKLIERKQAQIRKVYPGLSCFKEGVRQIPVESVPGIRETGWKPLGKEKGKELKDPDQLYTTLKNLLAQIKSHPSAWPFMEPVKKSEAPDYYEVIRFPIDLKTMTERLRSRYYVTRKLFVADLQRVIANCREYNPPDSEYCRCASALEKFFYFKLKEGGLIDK
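Titration-based screen in which CoA formation is detected via maleimide probe ThioGlo1 (50uM) turning fluorescent on thiol reaction; substrates H3(1-25) 75uM and acetyl-CoA 70uM, GCN5L2 20nM, 20 min incubation at room temperature.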
* = called active by the depositor; ? = inconclusive; . = no result given; [ ] = remark or other dose. Only some compounds are listed: those with a hit (about 3% of all), similar ones and a draw of the others. The call rests on the fitted dose curve; in most records, active means well fitted curve in the direction sought with a large enough effect; inconclusive means small, poorly fitted or top-dose-only effect, or another doubt; inactive means no such curve, though single readings can be large; an effect the other way counts as inactive or inconclusive. On the % scale 0 is the no-effect control and ±100 the full control effect; potency means the concentration at half of the fitted maximal effect.

SMILES	12-LOX inh	PLK1 PBD inh	VDR inhibitor	KAT2A inh
CSc1nc(Nc2ccc(Cl)cc2)c(C#N)c(=O)[nH]1	6.3µM*	-3%	-2%	-9%
CCc1cccc(OCCCCN(CC)CC)c1	1.1µM*	-1%	-4%	-11%
COc1ccc(N(C(C)C(=O)Nc2ccccc2Sc2ccccc2)S(C)(=O)=O)cc1 (stereo unspecified)	-25%	.	.	.
CCCOc1ccc(C2NC(=S)NC(c3ccccc3)=C2C(=O)Nc2ccc(C)cc2)cc1OC (stereo unspecified)	32µM*	-3%	-11%	?
COc1cc(C(=O)Nc2cccc(-c3nc4ccc(C)cc4o3)c2)cc(OC)c1OC	-11%	.	.	.
COc1ccc(/C=C(\NC(=O)c2ccccc2)C(=O)O)cc1	33%	.	.	.
COCCCn1c(=S)[nH]c2c(sc3ccccc32)c1=O	?	-19%	3%	?
CCOc1ccccc1NC(=O)c1c(NC(=O)CCC(=O)O)sc2c1CCCCC2	?	?	?	-3%
COc1ccc(C(=O)NCCSCc2ccccc2Cl)cc1OC	50µM*	-10%	-1%	-4%
O=C(CN1C(=O)NC(c2ccc(Cl)cc2)C2=C1COC2=O)Nc1ccc(Cl)cc1F (stereo unspecified)	8.9µM*	.	.	.
CNC(=S)Nc1ccc(C23CC4CC(CC(C4)C2)C3)cc1	45µM*	-6%	-2%	-2%
NS(=O)(=O)c1cccc(NC(=O)c2cccs2)c1	-1%	13µM*	25µM*	-9%
CN(C)C(=S)Nn1c(-c2ccccc2)nc2ccccc2c1=O	5%	-10%	-2%	-2%
CCCCCn1c(SCC(N)=O)nc2c1c(=O)[nH]c(=O)n2C	36%	.	.	.
CC1CCCN(C(=O)CCc2ncc(-c3ccc(F)cc3F)o2)C1 (stereo unspecified)	11%	.	.	.
O=C(O)CCCCC1CCSS1 (stereo unspecified)	?	-21%	3%	3.2µM*
O=C(O)C(c1c[nH]c2cc(Cl)ccc12)N1CCN(Cc2ccccn2)CC1 (stereo unspecified)	-1%	.	.	.
Clc1ccc(-c2cnc3n2C[C@H](CNCc2ccc4c(c2)OCO4)OC3)cc1	40µM*	.	.	.
O=C(Nc1ccc(F)cc1)c1nn(-c2ccc(F)cc2)c2c1CCC2	-32%	.	.	.
COc1cc(/C=C(/C#N)C(=O)NCc2ccccc2)cc(OC)c1OC	-1%	-4%	-22%	0%
CCOC(=O)c1sc(CC(=O)Nc2ccccc2C)nc1C	8.9µM*	.	.	.
O=C(CSc1ncc(-c2ccc(F)cc2)o1)Nc1ccccc1C(F)(F)F	-5%	.	.	.
C=CCN(CC=C)Cc1cc(=O)oc2cc(OC)c(Cl)cc12	?	-6%	.	.
CC(C)c1nn2c(=O)cc(COc3cccc(NC(=O)c4ccco4)c3)nc2s1	-1%	24µM*	-32%	1%
COCCCNc1nc2c(c(=O)[nH]c(=O)n2C)n1CC(O)COc1ccccc1 (stereo unspecified)	6%	-4%	-9%	-1%
SMILES	12-LOX inh	PLK1 PBD inh	VDR inhibitor	KAT2A inh
COc1ccc(S(=O)(=O)NC2CC2)cc1C(=O)N1CCOCC1	2%	7.5µM*	?	-5%
Cc1ccc(S(=O)(=O)N2CCCN(C(=O)CN3CCOCC3)C2c2ccccc2)cc1 (stereo unspecified)	-2%	.	.	.
CCc1nnc(CN2CCC(c3nc4ccccc4s3)CC2)o1	110%	.	.	.
O=C(NCc1nnc2c(-c3nc(C4CC4)no3)cccn12)c1ccc(F)cc1Cl	71%	.	.	.
CC(C)c1ccc(-c2csc(NC(=O)c3cccs3)c2C(=O)O)cc1	-20%	34µM*	-19%	-10%
COc1ccc(S[C@]2(c3nc(C)no3)CC(=O)N(c3ccc(OC)cc3)[C@@H]2c2ccc(OC)cc2)cc1	14µM*	.	.	.
CCC(=O)OCCNc1cc(SCCC(=O)OC)c2nonc2c1[N+](=O)[O-]	?	?	?	-1%
CC(=O)NC1C(=O)N(CCOc2ccccc2)c2ccc(C)cc21 (stereo unspecified)	5%	.	.	.
CC(C)(C)c1cc(C(=O)OCCN2CCCCC2)cc(C(C)(C)C)c1	7.1µM*	.	.	.
COc1ccc(CNC(=O)C[C@H]2C[C@H](C(=O)N3CCCCC3)[C@@]3(CCc4ccccc4)c4[nH]c5cc(-c6ccco6)ccc5c4CCN3C2=O)cc1OC	.	24µM*	89µM*	-7%
Nc1sc(Cc2ccccc2)cc1C(=O)NC1CCCCC1	-22%	27µM*	.	.
Cc1ccc(CCNC(=O)c2sc3nc4n(c(=O)c3c2C)CCC4)cc1	-2%	11µM*	?	-1%
CN(C)c1ccc2c(O)cc(=O)n(C)c2c1	-8%	-28%	32µM*	-13%
Cc1ccc2c(c1)[nH]c1c(=O)n(Cc3ccco3)cnc12	30%	27µM*	?	3%
